Structures are written as SMILES. Where “and” joins values, the source holds several entries; their conditions need not be identical. Equal values may be shown once. Records with an inconclusive call do not appear. Where a structure was tested more than once in an assay, its records may differ in their call. Calls of active or inactive are those of the source. The calls were made as follows, unless noted: active = hit-call score of the fitted dose curve at least 0.9, where 1 is the maximum; inactive = score below 0.9.

A word on the AC50: it is the concentration at which the activity in the assay is half-maximal.

Chain of human Peroxisome Proliferator-activated Receptor delta (PPARd), PPARD (gene 5467) (Q03181 whole entry, looked up): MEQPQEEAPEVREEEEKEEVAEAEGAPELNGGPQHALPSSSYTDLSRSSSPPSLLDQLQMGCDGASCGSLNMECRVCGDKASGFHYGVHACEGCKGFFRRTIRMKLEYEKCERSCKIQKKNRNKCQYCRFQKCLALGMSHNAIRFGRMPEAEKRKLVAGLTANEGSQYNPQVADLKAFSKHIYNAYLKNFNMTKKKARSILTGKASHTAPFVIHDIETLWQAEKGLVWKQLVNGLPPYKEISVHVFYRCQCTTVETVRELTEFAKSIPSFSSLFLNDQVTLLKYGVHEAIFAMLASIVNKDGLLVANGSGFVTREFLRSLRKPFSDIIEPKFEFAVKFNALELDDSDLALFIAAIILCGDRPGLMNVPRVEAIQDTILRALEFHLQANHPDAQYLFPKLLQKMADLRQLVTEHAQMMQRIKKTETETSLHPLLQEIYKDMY

Read-out in one assay: not listed separately
As to the kind of experiment: BSK_3C_VCAM1: BioMAP Diversity Plus: 3C Assay for Vascular cell adhesion molecule 1 (VCAM1) Biomarker Activity (AID 2282999). Particulars: BioMAP 3C HUVEC, VCAM1 ELISA, cytokine-stimulated; actives raise or lower the signal. An outline of the steps:
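Human umbilical vein endothelial cells (3C system), biomarker read by ELISA 24 h after dosing; bidirectional fit against DMSO baseline. Cytotoxicity tracked by SRB total-protein staining in parallel cultures at biomarker time.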
`CCOP(=S)(Oc1ccc([N+](=O)[O-])cc1)c1ccccc1` (stereo not drawn): the outcome was inactive.
Regarding `COP(=O)(O)OC`, the outcome was inactive.
As to `C=CC(=O)OCC(F)(F)C(F)F`, the AC50 is 35.5 µM (active) and 37 µM (active).
Regarding `O=C(O)C(F)(OC(F)(F)C(F)(F)C(F)(F)F)C(F)(F)F` (stereo not drawn), the result was inactive.
Regarding `O=P(OCC(Br)CBr)(OCC(Br)CBr)OCC(Br)CBr` (stereo not drawn), the AC50 is 17.4 µM (active).
Turning to `N#Cc1cc([N+](=O)[O-])ccc1N`, the result was inactive.
For the molecule `O=c1ssc(Cl)c1Cl`, the AC50 is 5.62 µM (active).
Take `CCOC(=O)c1ccccc1C(=O)OCC`: the result was inactive.
Still for that read-out and setting: the same measure for `CCOP(=S)(OCC)SCSc1ccc(Cl)cc1`: “inactive”.
`OCC(F)(F)OC(F)(F)C(F)(F)OC(F)(F)C(F)(F)OC(F)(F)CO`: the result was inactive.
Same read-out and setting: the same measure for `COP(N)(=S)OC`: “inactive”; for `CC(C)(C)c1ccc(O)cc1`: “inactive”.
Same read-out and setting: the same measure for `FC(F)(F)C(F)(C(F)(F)F)C(F)(F)C(F)(F)CC1CO1` (stereo not drawn): “inactive”; for `COCCOCCO`: “inactive”.
The same measure, in the same setting: next, `OCC1CO1` (stereo not drawn): “inactive”; `CCCCC(CC)COC(=O)c1c(Br)c(Br)c(Br)c(Br)c1C(=O)OCC(CC)CCCC` (stereo not drawn): “inactive”.
With `ClC(Cl)(Cl)c1ccccc1`, the result was inactive.
In the case of `C=CC(=O)OCC(CC)(COC(=O)C=C)COC(=O)C=C`, the AC50 was 2.55 µM (active).
With `CCOc1ccc(C(C)(C)COCc2cccc(Oc3ccccc3)c2)cc1`, the outcome was inactive.
For `CCOS(=O)(=O)OCC`, the outcome was inactive.
The same measure, in the same setting: the same measure for `c1ccc(OP(Oc2ccccc2)Oc2ccccc2)cc1`: “inactive”.
Take `ClC(Cl)c1ccccc1`: the result was inactive.
Still for that read-out and setting: next, `Nc1ccc([N+](=O)[O-])cc1Cl`: “inactive”; `Cc1ccc(O)cc1C`: “inactive”.

Read-out in the next assay: not listed separately
In words: BSK_4H_Eotaxin3: BioMAP Diversity Plus: 4H Assay for Eotaxin 3 Biomarker Activity (AID 2283000).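 As to outcome: CCL26 protein level quantified by ELISA in parallel with SRB cytotoxicity check.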 Particulars: primary human endothelial cells (HUVEC); actives raise or lower the signal. An outline of the steps: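 Chemicals were added to human umbilical vein endothelium cultures, and Eotaxin-3 was quantified by ELISA at 24 h. Values were derived by bidirectional fitting with DMSO serving as negative control and activity baseline.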
In the case of `CCOP(=S)(Oc1ccc([N+](=O)[O-])cc1)c1ccccc1` (stereo not drawn), the result was inactive.
Still for that read-out and setting: the same measure for `COP(=O)(O)OC`: “inactive”.
For `C=CC(=O)OCC(F)(F)C(F)F`, the concentration at half-maximal activity (AC50) was 30 µM (active) and 21 µM (active).
As to `O=C(O)C(F)(OC(F)(F)C(F)(F)C(F)(F)F)C(F)(F)F` (stereo not drawn), the AC50 is 8.11 µM (active) and the result was inactive.
Regarding `O=P(OCC(Br)CBr)(OCC(Br)CBr)OCC(Br)CBr` (stereo not drawn), the outcome was inactive.
Turning to `N#Cc1cc([N+](=O)[O-])ccc1N`, the AC50 was 4.4 µM (active).
`O=c1ssc(Cl)c1Cl`: the AC50 is 4.22 µM (active).
For `CCOC(=O)c1ccccc1C(=O)OCC`, the outcome was inactive.
On to `CCOP(=S)(OCC)SCSc1ccc(Cl)cc1`, for which the concentration at half-maximal activity (AC50) was 7.22 µM (active).
As to `OCC(F)(F)OC(F)(F)C(F)(F)OC(F)(F)C(F)(F)OC(F)(F)CO`, the result was inactive.
The same measure, in the same setting: next, `COP(N)(=S)OC`: “inactive”.
Same read-out and setting: next, `CC(C)(C)c1ccc(O)cc1`: “inactive”; `FC(F)(F)C(F)(C(F)(F)F)C(F)(F)C(F)(F)CC1CO1` (stereo not drawn): “inactive”; `COCCOCCO`: “inactive”.
Same read-out and setting: the same measure for `OCC1CO1` (stereo not drawn): “inactive”.
On to `CCCCC(CC)COC(=O)c1c(Br)c(Br)c(Br)c(Br)c1C(=O)OCC(CC)CCCC` (stereo not drawn), for which the result was inactive.
Take `ClC(Cl)(Cl)c1ccccc1`: the outcome was inactive.
On to `C=CC(=O)OCC(CC)(COC(=O)C=C)COC(=O)C=C`, for which the AC50 is 2.41 µM (active).
In the case of `CCOc1ccc(C(C)(C)COCc2cccc(Oc3ccccc3)c2)cc1`, the outcome was inactive.
On the same count and under the same terms, next, `CCOS(=O)(=O)OCC`: “inactive”; `c1ccc(OP(Oc2ccccc2)Oc2ccccc2)cc1`: “inactive”.
As to `ClC(Cl)c1ccccc1`, the result was inactive.
On to `Nc1ccc([N+](=O)[O-])cc1Cl`, for which the outcome was inactive.
The same measure, in the same setting: the same measure for `Cc1ccc(O)cc1C`: “inactive”.

For another assay, the target named is human Peroxisome Proliferator-activated Receptor alpha (PPARa), PPARA (gene 5465) (UniProt Q07869). As to the kind of experiment: ATG_PPARa_TRANS: Attagene TRANS-FACTORIAL HepG2 Assay for human Peroxisome Proliferator-activated Receptor alpha (PPARa) (AID 2283001; active = hit-call score of the fitted dose curve at least 0.9, where 1 is the maximum;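 as to AC50: potency for gain of reporter signal over DMSO so agonist or activator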).
Chain of human Peroxisome Proliferator-activated Receptor alpha (PPARa), PPARA (gene 5465) (Q07869 whole entry, looked up): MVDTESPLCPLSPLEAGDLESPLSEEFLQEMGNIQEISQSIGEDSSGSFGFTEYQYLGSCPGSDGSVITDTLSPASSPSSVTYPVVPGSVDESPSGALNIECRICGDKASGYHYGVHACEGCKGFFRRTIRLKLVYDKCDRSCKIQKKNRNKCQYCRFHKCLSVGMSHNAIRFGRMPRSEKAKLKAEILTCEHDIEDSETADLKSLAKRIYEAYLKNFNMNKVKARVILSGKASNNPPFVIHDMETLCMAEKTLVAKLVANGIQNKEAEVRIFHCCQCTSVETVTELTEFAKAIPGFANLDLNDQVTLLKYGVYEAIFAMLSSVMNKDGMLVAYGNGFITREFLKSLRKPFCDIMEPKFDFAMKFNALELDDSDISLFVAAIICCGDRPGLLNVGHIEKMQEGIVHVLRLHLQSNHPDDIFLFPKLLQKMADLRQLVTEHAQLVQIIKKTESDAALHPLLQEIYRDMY
Settings: not given
An outline of the steps: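 Measures transcriptional activity of an exogenous chimeric PPARa-Gal4 protein in transiently transfected HepG2 cells after 24 h dosing. Reporter mRNA quantified via RT-PCR and capillary electrophoresis; DMSO served as negative control.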
For `C=CC(=O)OCC(F)(F)C(F)F`, the molecule was classed as inactive.
As to `O=C(O)C(F)(OC(F)(F)C(F)(F)C(F)(F)F)C(F)(F)F` (stereo not drawn), the AC50 is 16.9 µM (active) and the molecule was called inactive.
Turning to `O=NN1CCCC1`, the outcome was inactive.
Consider `N#Cc1cc([N+](=O)[O-])ccc1N`, for which the molecule was called inactive.
Still for that read-out and setting: the same measure for `CCOC(=O)c1ccccc1C(=O)OCC`: “inactive”.
Still for that read-out and setting: next, `OCC(F)(F)OC(F)(F)C(F)(F)OC(F)(F)C(F)(F)OC(F)(F)CO`: “inactive”; `CC(C)(C)c1ccc(O)cc1`: “inactive”; `C/C(=N\NC(=O)Nc1cc(F)cc(F)c1)c1ncccc1C(=O)O`: “inactive”.
Same read-out and setting: the same measure for `COCCOCCO`: “inactive”.
In the case of `Clc1ccc(Oc2ccccc2)cc1`, the result was inactive.
Regarding `CCCCOCC1CO1` (stereo not drawn), the outcome was inactive.
In the case of `OCC1CO1` (stereo not drawn), the molecule was classed as inactive.
As for `CCCCC(CC)COC(=O)c1c(Br)c(Br)c(Br)c(Br)c1C(=O)OCC(CC)CCCC` (stereo not drawn), the molecule was called inactive.
The same measure, in the same setting: next, `Oc1ccc(I)cc1`: “inactive”; `ClC(Cl)(Cl)c1ccccc1`: “inactive”.
Same read-out and setting: next, `CC(C)CBr`: “inactive”; `CC1=C(C(=O)Nc2ccccc2)S(=O)(=O)CCO1`: “inactive”.
Same read-out and setting: the same measure for `C=CC(=O)OCC(CC)(COC(=O)C=C)COC(=O)C=C`: “inactive”; for `CCOS(=O)(=O)OCC`: “inactive”.
On to `c1ccc(OP(Oc2ccccc2)Oc2ccccc2)cc1`, for which the outcome was inactive.
The same measure, in the same setting: next, `ClC(Cl)c1ccccc1`: “inactive”.

The next assay has as its target human Peroxisome Proliferator-activated Receptor delta (PPARd), PPARD (gene 5467) (UniProt Q03181). In words: ATG_PPARd_TRANS: Attagene TRANS-FACTORIAL HepG2 Assay for human Peroxisome Proliferator-activated Receptor delta (PPARd) (AID 2283002; active = hit-call score of the fitted dose curve at least 0.9, where 1 is the maximum).
Settings: not given
The method, boiled down:
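HepG2 cells transiently transfected with GAL4-UAS multiplexed reporter units driven by exogenous chimeric NR-GAL4 proteins; 24 h compound exposure. Reporter mRNA measured by RT-PCR, 6-FAM primer extension, HpaI digestion and capillary electrophoresis; gain of signal fitted relative to DMSO.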
As for `CCOP(=S)(Oc1ccc([N+](=O)[O-])cc1)c1ccccc1` (stereo not drawn), the call was inactive.
Turning to `COP(=O)(O)OC`, the molecule was called inactive.
Same read-out and setting: next, `O=C(O)C(F)(OC(F)(F)C(F)(F)C(F)(F)F)C(F)(F)F` (stereo not drawn): “inactive”; `O=P(OCC(Br)CBr)(OCC(Br)CBr)OCC(Br)CBr` (stereo not drawn): “inactive”; `CC(O)C#N` (stereo not drawn): “inactive”.
Consider `O=NN1CCCC1`, for which the molecule was classed as inactive.
For `O=c1ssc(Cl)c1Cl`, the result was inactive.
On the same count and under the same terms, the same measure for `CCOP(=S)(OCC)SCSc1ccc(Cl)cc1`: “inactive”; for `OCC(F)(F)OC(F)(F)C(F)(F)OC(F)(F)C(F)(F)OC(F)(F)CO`: “inactive”.
The same measure, in the same setting: next, `COC(N)=O`: “inactive”; `CC(C)(C)c1ccc(O)cc1`: “inactive”.
The same measure, in the same setting: next, `O=C(CBr)OCc1ccccc1`: “inactive”.
Regarding `Clc1ccc(Oc2ccccc2)cc1`, the molecule was called inactive.
Same read-out and setting: next, `CCCCOCC1CO1` (stereo not drawn): “inactive”; `OCC1CO1` (stereo not drawn): “inactive”; `CCCCC(CC)COC(=O)c1c(Br)c(Br)c(Br)c(Br)c1C(=O)OCC(CC)CCCC` (stereo not drawn): “inactive”.
Same read-out and setting: next, `Oc1ccc(I)cc1`: “inactive”; `NNC(N)=S`: “inactive”.
On the same count and under the same terms, next, `ClC(Cl)(Cl)c1ccccc1`: “inactive”; `CC(C)CBr`: “inactive”.
Regarding `CC1=C(C(=O)Nc2ccccc2)S(=O)(=O)CCO1`, the molecule was classed as inactive.
As for `C=CC(=O)OCC(CC)(COC(=O)C=C)COC(=O)C=C`, the molecule was classed as inactive.
Consider `O=S(=O)(c1ccc(O)cc1)c1ccc(O)cc1`, for which the call was inactive.
On the same count and under the same terms, the same measure for `CCOS(=O)(=O)OCC`: “inactive”.
Still for that read-out and setting: next, `ClC(Cl)c1ccccc1`: “inactive”.
With `Nc1ccc([N+](=O)[O-])cc1Cl`, the molecule was classed as inactive.
On to `Cc1ccc(O)cc1C`, for which the result was inactive.

These data come from PubChem BioAssay (EPA / NIEHS).
